Screen size: about 210,000 compounds; about 730 (0.35%) were called active. Another 1% or so got no clear call; they are omitted. The entries come from a sample that favours actives as a whole. Unmarked numbers belong to inactive results. Calls follow the shape of the dose curve; as a rule, active = well fitted inhibition curve with a large enough effect; inconclusive = small, poorly fitted or top-dose-only effect; inactive = no such curve, though single readings can be large or run the other way.
Potency is read from the fitted curve at half-maximal effect.

This assay in a line: qHTS Assay for Identifying the Cell-Membrane Permeable IMPase Inhibitors: Potentiation with Lithium.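 Also: IP1 builds up when IMPase is blocked and the TR-FRET signal falls; nearly all actives have a fitted effect of over 50% in size.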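 As to activity, negative = IMPase inhibition: plate controls were basal vehicle for no effect and high inhibitor control for full effect.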 Particulars: CHO-M1 cells, IP1 TR-FRET (IP-One), carbachol + lithium; series mostly up to 59.4 µM; activity, negative = IMPase inhibition: at the top concentration. An excerpt: NIH Chemical Genomics Center [NCGC]
NIH Molecular Libraries Probe Production centers Network [MLPCN]
Assay Submitter (PI): Wei Zheng
Lithium has been widely used for the treatment of bipolar disorder. But lithium has a narrow therapeutic index and it can cause side effects such as thirst, weight gain, tremor, polyuria and memory problems. Although the mechanism for lithium action in treatment of bipolar disorder is still not fully understood, inhibition of inositol monophosphatase (IMPase) and the subsequent depletion of the inositol pool in living cells have been implicated as the primary therapeutic benefit of lithium therapy. Therefore, a selective IMPase inhibitor with reduced side effects might be a good drug candidate to replace lithium for the treatment of bipolar disorder. Several IMPase inhibitors have been discovered previously. However, they are not suitable for therapeutic use because of their poor cell membrane penetrability or oral bioavailability; the development of new cell-permeable IMPase inhibitors is needed.
IMPase catalyzes the hydrolysis of inositol-1-phosphate (IP1) to release free inositol. Binding of an agonist to a Gq coupled GPCR results in the activation of PLC, which hydrolyzes the PIP2 to form inositol-1,4,5-trisphosphate (IP3) and diacyl glycerol (DAG). While DAG activates protein kinase C (PKC), IP3 triggers the elevation of intracellular free Ca2+. The IP3 is very rapidly inactivated by hydrolysis to IP2, IP1 and then inositol by a series of enzymes including IMPase. Free inositols are used for synthesis of PI and thus start another inositol cycle.
To identify new cell-permeable IMPase inhibitors, we developed a cell-based IMPase assay in which the cytosolic IP1 is measured by a time-resolved fluorescence resonance energy transfer (TR-FRET) assay. In this assay, an IP1 specific antibody is used to detect the labeled IP1 tracer. When the cell lysate contains the elevated IP1 due to the inhibition of IMPase, the TR-FRET between the labeled antibody and IP1 tracer is disrupted resulting in a reduction in the total signal. Since the TR-FRET is used, this cell-based assay is a homogenous assay without cell wash and medium change that is suitable for assay miniaturization and HTS. In this particular assay, a small amount of lithium is added to potentiate the response of weak activators.
NCGC Assay Protocol Summary:
A Chinese hamster ovary (CHO) cell line stably expressing the M1 receptor (CHO-M1) was obtained from ATCC and maintained in F-12 Kaighn's media (Invitrogen, Carlsbad, CA) supplemented with 10 % FBS, 100 units/ml penicillin, 100 ug/ml streptomycin and 250 ug/ml geneticin at 37C, 5% CO2 in a humidified atmosphere. Before the assay, aliquots of cells were frozen and stored at -135C. The assay was performed in 1536-well format. Data are reported for both the ratio of the two emission wavelengths, and also for the component 'donor' channel, Em2=620. […] AC50 values were determined from concentration-response data modeled with the standard Hill equation.
(1) Frozen CHO-M1 cells were thaw, washed once with fresh media and resuspended in F12K media containing 10% FBS, 100 units/ml penicillin and 100 ug/ml streptomycin. Cells were plated at 4ul/well (2000 cells) in white, tissue culture treated 1536-well plates, and then cultured at 37C, 5 % CO2 for 16 to 30 hours.
(2) Add 23 nl/well of compound in DMSO solution. The final titration for each compound was between 0.6 nM and 46 uM.
(4) Incubation at 37C, 5 % CO2 for 30 min.
(5) Add 1 ul/well of d2-conjugated IP1 (d2-IP1) and 1 ul/well of Eu+ cryptate conjugated anti-IP1 antibody (Eu+-Ab) prepared in the cell lysis buffer, both from the IP-One kit (Cisbio, MA).
(6) Incubate at room temperature for 10 minutes.
(7) Detect the assay plate (Ex = 320, Em1 =665 and Em2 620) in a ViewLux plate reader.
(In general: qHTS replaces the single test concentration by a dilution series.)
`Cc1ccc2nc(-c3ccncc3)cc(C(=O)Nc3ccc(OC(F)F)cc3)c2c1`: the “activity, negative = IMPase inhibition” value is 16.8%. As to `Cc1cn(C2OC[C@@H](O)[C@@H]2CO)c(=O)[nH]c1=O` (some centres not stated), the “activity, negative = IMPase inhibition” value is 31%. With `Cc1ccc2cc(C#N)c(SCC(=O)NCC3CCCO3)nc2c1C` (configuration not stated), the “activity, negative = IMPase inhibition” value was -16.1% [at 38.3 µM]. With `C=C/C1=C/Cc2ccccc2[C@H](C[N+](=O)[O-])C(C(=O)OC)(C(=O)OC)C1`, the “activity, negative = IMPase inhibition” value is 17.6%. Consider `Cc1nc(SCC(=O)Nc2cc(C)on2)c2c3c(sc2n1)CCCC3`, for which the Potency is 10 µM (active). `N#C/C(=C(/O)COc1cccc2ccccc12)c1nc2ccccc2[nH]1`: the “activity, negative = IMPase inhibition” value is 1.85%. In the case of `CC(=O)Oc1ccc(NC(=O)CCC2CCCCC2)c(C(=O)O)c1`, the “activity, negative = IMPase inhibition” value is 6.82%. Still for that read-out and setting: the result for `C=C(C)C(=O)c1ccc(F)cc1` reads 17.7%; that for `CC1=C(C/C=C(\C)CCCC(C)CCCC(C)CCCC(C)C)C(=O)c2ccccc2C1=O` (configuration not stated), -3.08%. With `CCCCC/C=C\C[C@H](O)/C=C/C=C/C=C/[C@@H](O)CCCC(=O)O`, the “activity, negative = IMPase inhibition” value was 12.9%. On to `CN(c1nc2ccccc2n2c(-c3ccco3)nnc12)S(=O)(=O)c1ccccc1`, for which the Potency was 7.94 µM (active).

Take `Cc1cc(NC(=O)COc2ccc(Cl)cc2Cl)n(CCC#N)n1`: the “activity, negative = IMPase inhibition” value was -18.1% [at 38.3 µM]. Consider `CCN(CC)C(=O)c1sc2nc(-c3ccccc3)ccc2c1N`, for which the Potency was 10 µM (active).

`Cc1ccccc1NC(=O)c1cnn(-c2ccccc2)c1NC(=O)c1ccco1`: the “activity, negative = IMPase inhibition” value was -10.3% [at 38.3 µM]. On the same count and under the same terms, to `COc1ccc(/C=C2\NC(=O)[C@@H]3Cc4ccccc4CN3C2=O)cc1` belongs 12.7%; to `CC(C)(Oc1ccc(C2CC2(Cl)Cl)cc1)C(=O)O` (configuration not stated), 8.64%. Still for that read-out and setting: to `Nc1nc2c(ncn2[C@@H]2O[C@H](COP(=O)(O)OP(=O)(O)OP(=O)(O)O)[C@@H](O)C2O)c(=O)[nH]1` (some centres not stated) belongs -0.194%; to `CCCCC/C=C\C/C=C\CCCCCCCCCC(=O)NCC(=O)O`, 3.03%.

As to `N#C/C(=C(/O)COC(=O)COc1ccc(Cl)cc1)c1nc2ccccc2[nH]1`, the “activity, negative = IMPase inhibition” value was 5.54%. For `C=CCN1c2ccccc2[C@]23C[C@@H](C(=O)OC)N(S(=O)(=O)c4ccc([N+](=O)[O-])cc4)C2=NC(C(=O)OC)=C(C(=O)OC)[C@H]13`, the “activity, negative = IMPase inhibition” value was 8.65%. For `CCc1ccc(NC2Nc3cc(C)nn3S2)cc1` (configuration not stated), the “activity, negative = IMPase inhibition” value was -0.821%. Same read-out and setting: the result for `CCN1C(=O)N[C@@H](c2ccccc2)[C@H](C(C)=O)[C@H]1C` reads 10.4%; that for `COC(=O)CCCC1=CC2=CC(=O)C(C)(OC(=O)c3cccs3)C(=O)C2=CN1c1cccc(C#N)c1` (configuration not stated), -6.28%; that for `N#Cc1c(-c2ccc(Cl)cc2)c2c([nH]c1=S)CCCC2`, 2.7%. Take `N#Cc1cccc(CS(=O)(=O)c2nnnn2-c2cc(C(F)(F)F)cc(C(F)(F)F)c2)c1`: the “activity, negative = IMPase inhibition” value was 20.7%.

In the case of `COc1ccc(-c2c(C)cc3oc(=O)cc(-c4ccccc4)c3c2C)cc1OC`, the “activity, negative = IMPase inhibition” value is 16.6%. `C=CCNC(=O)CSc1nc2sc(C)c(C)c2c(=O)[nH]1`: the “activity, negative = IMPase inhibition” value was 1.14%.

Consider `O=C(Nc1ccc(Sc2ccc(Br)cc2)cc1)c1ccco1`, for which the “activity, negative = IMPase inhibition” value was 6.53% [at 38.3 µM]. Take `COc1ccc(-c2nc3c(c4c2C[C@H](c2ccccc2)OC4)CN(C(=O)c2ccco2)CC3)c(C)c1`: the Potency entry is “inactive”.

Regarding `O=C(CN1C(=O)c2cccc3cccc(c23)C1=O)N1CCCCC1`, the “activity, negative = IMPase inhibition” value was -1.07%. With `O=C1CN(c2nc(-c3ccccc3)c3cc(Br)ccc3n2)c2ccccc2N1`, the Potency is 12.6 µM (active).

For `O=C(C1=C(O)C(=O)N(c2ncccn2)C1c1cccs1)c1ccco1` (configuration not stated), the Potency was 11.2 µM (active). As for `COC(=O)CCCC1=CC2=CC(=O)C(C)(OC(=O)c3cccs3)C(=O)C2=CN1c1ccc(CO)cc1` (configuration not stated), the “activity, negative = IMPase inhibition” value was -7.18%. Take `C#CCCOC(=O)N1C2=NC(C(=O)OC)=C(C(=O)OC)[C@@H]3N(C)c4ccc(OC)cc4[C@]23C[C@H]1C(=O)OC`: the Potency result was “inactive”.

Regarding `COC(=O)C/C=C/[C@@H](C)[C@H](NC(=O)OCC(Cl)(Cl)Cl)c1ccccc1`, the “activity, negative = IMPase inhibition” value is 3.99%.

With `NCCC(=O)c1ccccc1N`, the “activity, negative = IMPase inhibition” value was -1.61%. Same read-out and setting: the result for `COc1ccc(CC(=O)Nc2ccc(C(=O)NC(C)(C)C)cc2)cc1` reads -3.58%; that for `COc1cccc([C@@H]2Oc3ccc(Br)cc3C(=O)[C@H]2OC(=O)NCc2ccc3c(c2)OCO3)c1`, 9.58%. `OC[C@H]1O[C@@H](n2cnc3c(N[C@H]4CC5CCC4C5)ncnc32)[C@H](O)[C@@H]1O` (some centres not stated): the “activity, negative = IMPase inhibition” value is -8.88%. Same read-out and setting: to `C=CCC1CCC(=O)N2CCCC12` (configuration not stated) belongs 8.46%; to `C=CC(C1=CC(=O)C=CC1=O)c1ccc(O)cc1` (configuration not stated), 38.9%. As for `CC(=O)/C(C)=N/O`, the “activity, negative = IMPase inhibition” value is -3.22%. Take `CCCCC/C=C\C/C=C\C/C=C\CCCCC(=O)NCC(=O)O`: the “activity, negative = IMPase inhibition” value was 4.54%. Same read-out and setting: the result for `CCOC(=O)c1ccc(Nc2cc(C)nc3nc(C)nn23)cc1` reads 2.54%; that for `C[C@@H]1C(c2ccc(F)cc2)=NN(c2ccc(Br)cc2)[C@H]1C(=O)N1CCOC1=O`, 0.815%. As to `O=C(Nc1ccncc1)c1cc(-c2ccccn2)nc2ccc(Br)cc12`, the Potency is 2.82 µM (active). With `OC[C@H]1O[C@@H](n2cnc3c(NC4CCCC4)ncnc32)[C@H](O)[C@H]1O`, the “activity, negative = IMPase inhibition” value is 22.1%.
